This is an account of results in PubChem BioAssay AID2732 (Emory University Molecular Libraries Screening Center, 2010).

The campaign covered roughly 220,000 compounds. About 8,200 (3.7%) were called active. What follows is part of a selection rich in actives, with near analogues and random picks from the rest. A number with no mark means an inactive call.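 Rule for the calls: active = compounds that reduced the stress-induced luciferase reporter signal by more than about 70% of percent inhibition (limit read from the data); inactive = the rest.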

The test in a line: inhibitors of CHOP promoter induction, primary screen, cell-based, unfolded protein response, luciferase reporter (AID 2732).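 Note: 0% = tunicamycin plus vehicle and 100% = wells without tunicamycin.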 To be noted: CHO-K1 CHOP-promoter luciferase, tunicamycin-induced, 15-18 h; at 10 µM; active compounds read high.
Take `COc1ccc(NC(=O)COC(=O)CNC(=O)C2CCCCC2)cc1`: the inhibition was 9.71%.

In the case of `O=[N+]([O-])c1ccc2nc(-c3ccccn3)[nH]c2c1`, the inhibition was -8.07%. In the case of `NC(=O)CC(NC(=O)Cc1cccc2ccccc12)c1ccc(NCc2cc(F)ccc2F)c([N+](=O)[O-])c1` (centres undefined) it was 99.3% (active); in that of `O=C(Nc1nc2ccc([N+](=O)[O-])cc2s1)c1ccncc1`, -12.2%; in that of `NS(=O)(=O)c1cccnc1Nc1cccc(Cl)c1`, 5.4%. Under `Cc1ccc(N/C(N)=N/c2nc(C(F)(F)F)cc(C(F)(F)F)n2)cc1` stands 92.5% (active); under `CCCOc1ccc(Cc2c(Cl)nc(SC)nc2NC)cc1`, 97.5% (active). Under `CC(C)Cc1nc(Nc2ccc(S(=O)(=O)N3CCCC3)cc2)c2nnn(Cc3ccccc3)c2n1` stands 27.2%; under `NC(=O)c1ccc(CN2CCC(Cc3ccccc3)CC2)cc1`, -9.98%; under `Cn1nc(C(C)(C)C)c([N+](=O)[O-])c1C(N)=O`, 1.68%.

Take `Cc1ccc(-c2nn(-c3ccccc3)cc2C(=O)Nc2cccc(S(=O)(=O)N3CCOCC3)c2)cc1`: the inhibition was 40%. On to `CCCN(CCC)S(=O)(=O)c1ccc(C(=O)NNC(=O)c2cc(OC)c(OC)c(OC)c2)cc1`, for which the inhibition is 2.06%.

For the compound `Cc1[nH]nc(-c2ccc(OCc3cnn(-c4ccccc4)c3)cc2O)c1Oc1ccc(Cl)cc1`, the inhibition is 51.5%. `Cc1ccc(C(=O)NNC(=O)c2cccs2)cc1`: the inhibition was -31.6%. In the case of `CCCN(CCC)c1ccc(C(O)c2nnc(-c3ccccc3)o2)cc1` (centres undefined), the inhibition was 91.7% (active). In the case of `Cc1ccc(S(=O)(=O)N2CCN(C(=O)c3cccs3)CC2)cc1` it was 18.5%.

On to `Cc1ccc(C(=O)c2c(NC(=O)c3ccccc3)sc(C)c2C)cc1`, for which the inhibition was 53.1%. As for `Cc1nc2sc(C(=O)c3ccccc3)c(N)c2c2c1CCCC2`, the inhibition is 0.62%. Under `CC1CCCN(Cc2nc3c(c(=O)n(C)c(=O)n3C)n2CC(=O)c2ccccc2)C1` (centres undefined) stands 3.62%; under `Cc1nc(CNS(=O)(=O)c2cc([N+](=O)[O-])ccc2C)cs1`, 24.2%. In the case of `CN(CC(=O)Nc1ccccc1[N+](=O)[O-])Cc1ccc(Br)cc1` it was 5.7%.

Take `CC(C)c1nc(SCC(=O)NC(=O)NC(C)(C)C)n[nH]1`: the inhibition is 18.7%. Under `O=C(NCCCn1ccnc1)C(=O)NCC1OCCN1S(=O)(=O)c1cc(F)ccc1F` (centres undefined) stands 19.4%.

Turning to `Oc1cccc(C2c3[nH]c4ccccc4c3CCN2Cc2cnn(-c3ccccc3)c2)c1` (centres undefined), the inhibition is 106% (active).

As for `C=CC(COCc1ccccc1)N(Cc1ccccc1)S(=O)(=O)c1ccccc1Br` (centres undefined), the inhibition is 13.4%. Under `COCCn1c(SCC(=O)Nc2cc(OC)ccc2OC)nc2c(c1=O)SC(C)C2` (centres undefined) stands -5.89%; under `COc1ccc(NC(=S)Nc2ccccc2Cl)cn1`, 1.96%; under `O=C(Nc1ccc(Cl)cc1)Nc1nnc(/C=C/c2ccccc2)s1`, 46.8%. For the compound `Cc1ccc(-n2nc3cc(Cl)c(NC(=O)c4ccco4)cc3n2)cc1`, the inhibition was -26.1%. For `CCOC(=O)c1ccc(NC(=O)Cn2cnc3cc(C)c(C)cc32)cc1`, the inhibition is 55.6%. For `COc1ccc2c(CC(=O)OCC(=O)NC(N)=O)coc2c1`, the inhibition was 8.09%. Under `CCCCNC(=O)c1c[nH]c2ccc(S(=O)(=O)Nc3ccc(OCC)cc3)cc2c1=O` stands 100% (active). Under `OC(c1nnc(-c2ccccc2)o1)c1cccs1` (centres undefined) stands -26.1%. Under `O=C(Nc1ccccc1N1CCN(c2ccccc2)CC1)c1cccc(F)c1` stands 44.2%; under `Cc1cccc(NC(=O)c2sc3nc4c(c(-c5ccco5)c3c2N)CCC4)c1`, 34.4%; under `CCCC(=O)Nc1ccc2c(c1)nc(CCNC(=O)c1ccco1)n2C`, -14.7%. As for `CC(=O)Nc1ccc(NC(=O)c2sc3nc4c(c(-c5ccc(C)cc5)c3c2N)CCC4)cc1`, the inhibition is 78.3% (active). For `COc1cc(SC#N)ccc1N=Cc1c(C)[nH]n(-c2ccc(C)cc2)c1=O`, the inhibition was 107% (active). As for `Cc1nc2cccnc2nc1C`, the inhibition is -3.08%. Under `COc1ccc(OC)c(C(=O)c2ccc(Cl)cc2)c1` stands 9.86%; under `CCC(=O)N1CCCc2ccccc21`, -4.19%.

`CC(C)Nc1ncnc2c1nnn2Cc1ccccc1`: the inhibition is 21.7%. Turning to `O=C(Nc1cccnc1Oc1ncnc2cc(Cl)ccc12)c1ccc(F)cc1`, the inhibition is -24.4%. Under `O=C(NC1(C(F)(F)F)NC(=O)N(C2CCCCC2)C1=O)c1ccco1` (centres undefined) stands 9.81%.

As for `O=C(NCCN1CCN(Cc2ccccc2)CC1)c1cc2c(=O)[nH]c3ccccc3c2s1`, the inhibition is 21.6%. For the compound `Cc1nc(Nc2ccc3c(c2)OCCO3)c2nnn(Cc3ccccc3Cl)c2n1`, the inhibition was 69.6%. Consider `CCN(c1ccccc1)S(=O)(=O)c1ccc(C(=O)Nc2nccs2)cc1`, for which the inhibition is 31.6%. Under `CC(=O)Nc1ccc(/C=C/C(=O)c2ccccc2)cc1` stands -42%. Under `FC(F)(F)c1cccc(N/N=C/c2ccccc2)c1` stands 69%. Under `O=C(NC1C2CC3CC(C2)CC1C3)c1ccc(N2CCNCC2)c([N+](=O)[O-])c1` (centres undefined) stands -22.1%. Consider `CC(=O)NC(C)c1nc2ccccc2n1Cc1ccccc1F` (centres undefined), for which the inhibition is -2.56%. In the case of `COc1ccccc1C1C2=C(COC2=O)Nc2cc3c(cc21)OCO3` (centres undefined) it was 23.1%; in that of `Cn1c(=O)c2c(nc(NCc3ccccc3)n2CC(N)=O)n(C)c1=O`, 9.77%. Take `Cn1c(=O)c2c(nc(NCCc3ccccc3)n2Cc2ccccc2)n(C)c1=O`: the inhibition is 61.2%.

Regarding `CSc1ccc(NC(=O)/C=C/C(=O)O)cc1`, the inhibition is 6.47%. In the case of `COc1ccc(-n2c(SCC(=O)Nc3sc4c(c3C#N)CCCC4)nnc2-c2ccc(O)cc2)cc1` it was 106% (active); in that of `CC(C)n1c(=S)[nH]c2cc(C(F)(F)F)ccc21`, 22.9%. In the case of `CC(NC(=S)NNS(=O)(=O)c1ccc(C(C)(C)C)cc1)c1ccccc1` (centres undefined) it was 51.7%; in that of `Cc1cc(CO)nn1-c1ccc([N+](=O)[O-])cc1`, 7.27%; in that of `O=c1ccnc(Nc2ccc(Cl)cc2)[nH]1`, -1.5%. In the case of `FC(F)(F)Oc1ccc(-c2cn3cccnc3n2)cc1`, the inhibition was 2.48%. With `O=C(COC(=O)c1ccccn1)Nc1cccc2ccccc12`, the inhibition was -19.7%. In the case of `CCOC(=O)c1c(NC(=O)C2CCN(S(=O)(=O)c3ccc(Cl)cc3)CC2)sc2c1CCCC2` it was 15.6%; in that of `Cc1ccc2nc(Nc3ncc4c(n3)CC(C)(C)CC4=O)nc(C)c2c1`, 7.17%. Under `FC(F)(F)c1cc(-c2ccco2)nc(N2CCOCC2)n1` stands 101% (active); under `CC1CN(c2nc(Nc3ccccc3)nc(N)c2[N+](=O)[O-])CC(C)O1` (centres undefined), 9.58%.

Consider `O=C(Nc1ccccc1)OCc1cn(-c2ccc(Cl)cc2)nn1`, for which the inhibition is -8.26%.

For `O=C(COc1cc(Cl)c(Cl)cc1Cl)NCCc1ccccn1`, the inhibition was -12.8%. In the case of `CCOC(=O)c1c(NC(=S)NC)sc2c1CCCC2` it was 14.4%; in that of `COc1ccc2[nH]cc(/C=C(/C#N)S(=O)(=O)c3ccccc3)c2c1`, 70.3% (active); in that of `CC(=O)Nc1nonc1-c1nc2ccccc2n1Cc1ccccn1`, 33.7%. In the case of `Cc1nnc(SCC(=O)N/N=C/c2cn(-c3ccccc3)nc2-c2ccc(F)cc2)n1-c1ccccc1` it was 97.1% (active); in that of `COc1cccc(CC(=O)Nc2ccc(-c3csc(C)n3)cc2)c1`, 7.07%; in that of `CCOC(=O)c1sc2nc(CSc3ccccc3)[nH]c(=O)c2c1C`, 63.4%. Take `CC(C)(C)C1CCC(OC(=O)CCC(=O)Nc2ccccc2)CC1` (centres undefined): the inhibition was 71.5% (active).

For `CC(=O)NC(CC(=O)Nc1nccs1)c1ccccc1` (centres undefined), the inhibition was -2.49%. Under `COc1ccc(Nc2nc(NCc3ccco3)nc(N/N=C/c3ccccc3Cl)n2)cc1` stands -19.9%; under `Brc1ccc(-c2csc(N/N=C/c3ccc4c(c3)OCO4)n2)cc1`, 26.8%.

As to `O=c1[nH][nH]c(=O)c2cc(N3CCCC3)ccc12`, the inhibition was 2.26%. Under `CCS(=O)(=O)Nc1cccc(-c2cc(-c3ccccc3)c3cc(C)ccc3n2)c1` stands 78.8% (active). In the case of `Cc1ccc(-c2nn(-c3ccccc3)cc2/C=C/C(=O)Nc2cccc(S(N)(=O)=O)c2)cc1`, the inhibition is 88.3% (active). As to `CN(c1ccccc1)S(=O)(=O)c1ccc(Cl)c(C(=O)OCC(N)=O)c1`, the inhibition is 7.63%. In the case of `COc1ccc(Nc2cc(=O)n(-c3ccccc3)c3c2c(=O)n(C)c(=O)n3C)cc1` it was 7.22%; in that of `O=C(N/N=C/c1ccccn1)c1ccc(S(=O)(=O)N2CCCCCC2)cc1`, -0.54%. In the case of `COc1ccc(-c2csc(N3CCN(Cc4ccc5c(c4)OCO5)CC3)n2)cc1` it was 86.8% (active); in that of `COc1ccc2oc(N)c(C=O)c(=O)c2c1`, 13.1%.

Regarding `COc1ccc(/C=C/C(=O)Nc2c(C)nn(C)c2C)cc1COc1ccc(Br)cc1`, the inhibition was 105% (active).

`C/C(=N\NC(=O)CC(C)C)c1c(C(F)(F)F)[nH]n(-c2nc3ccccc3s2)c1=O`: the inhibition was -21.3%. Under `CCOC(=O)C1=C(C)N=C2c3ccccc3C(=O)C2C1c1ccc(Br)cc1` (centres undefined) stands 93.1% (active); under `NS(=O)(=O)c1ccc(NC(=O)COC(=O)c2cc3ccccc3oc2=O)cc1`, 5.84%; under `CCN(CC)CCCN=C(N)N`, 3.64%. In the case of `O=C(Nc1cccnc1)c1cccc(S(=O)(=O)N2CCCC2)c1` it was 1.13%. Under `COc1ccc(C(=O)/C=C/Nc2ccccn2)cc1` stands 73.5% (active); under `COc1ccc(N2C(=O)C3C(C2=O)C(C(=O)c2ccccc2)N2CCCC32)cc1` (centres undefined), 11.9%.
